In the library only some 7% were active in any assay of this set; here they are far more common.
DRD3 antagonist: blocks the human D3 dopamine receptor | D3R cells, DiscoveRx beta-arrestin luminescence, antagonist mode; stronger effect = lower value | max response, negative = inhibition, % | 360,000 compounds, 2.5% hits; in the data active = max response below about -50%; inconclusive = no clear call, values can overlap the other calls; also: % is scaled to controls: 0 for no effect and ±100 for the full control effect
Target sequence (P35462 whole entry, looked up): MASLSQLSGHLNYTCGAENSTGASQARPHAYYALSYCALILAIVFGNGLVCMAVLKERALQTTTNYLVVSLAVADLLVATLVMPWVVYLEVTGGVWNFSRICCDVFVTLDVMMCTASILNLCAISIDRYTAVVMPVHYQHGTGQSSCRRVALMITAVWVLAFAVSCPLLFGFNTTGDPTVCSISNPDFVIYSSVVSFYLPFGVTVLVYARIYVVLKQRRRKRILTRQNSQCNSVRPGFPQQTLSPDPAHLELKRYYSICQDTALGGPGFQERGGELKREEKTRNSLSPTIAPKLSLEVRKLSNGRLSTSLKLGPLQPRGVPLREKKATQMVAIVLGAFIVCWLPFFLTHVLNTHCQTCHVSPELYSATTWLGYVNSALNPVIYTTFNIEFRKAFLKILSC
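Cells plated overnight at 1500 cells/well, then exposed to library compounds with dopamine controls for 90 minutes at 37 degrees C. DiscoveRx reagent added for 30–60 minutes at room temperature; luminescence read, quantitative HTS format.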
IL-1B inflam inh: inflammasome signaling inhibition, IL-1 beta readout. THP-1 LPS/ATP IL-1B secretion, AlphaLISA, 16 h; stronger effect = lower value. activity change, % at 57.5 µM. 360,000 compounds, 4.7% hits; in the data active = activity change below about -50%; inconclusive = mostly about -30% to -49%; also: % is scaled to controls: 0 for no effect and ±100 for the full control effect
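Secreted IL-1B measured by AlphaLISA bead assay after 16 h compound exposure of THP-1 cells; compounds (final up to 57.5 uM) added 1 h before LPS (250 ng/mL) and ATP (1.25 mM) stimulation; lower signal means less secretion.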
ATXN2 expr inh: reduces ATXN2 reporter expression in HEK-293 cells. HEK-293 ATXN2-luciferase reporter, luminescence, 24 h. Potency, µM (top dose mostly 57 µM), inactives show at the highest dose activity change, negative = inhibition, actives largely listed as inhibitors. 360,000 compounds, 0.72% hits. AID 1745845; also: potency is read from the fitted curve at half-maximal effect; % is scaled to controls: 0 for no effect and ±100 for the full control effect; nearly all actives have a fitted effect of over 55% in size
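qHTS (up to 57 uM final) was run with 24 h compound exposure of reporter cells at 37 °C. Each well was multiplexed: SteadyGlo luminescence measured ATXN2-luciferase expression after a fluorogenic Gly-Phe-AFC viability readout (25 uM final).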
D3 ag: D3 dopamine receptor (human) agonism. 410,000 compounds, 0.58% hits. P35462. max activation, %. D3R DiscoveRx beta-arrestin cells, luminescence, 90 min; in the data active = max activation above about 30%; also: 0% is about no effect
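Cells at 1500/well, incubated overnight, then treated with pinned compounds (dopamine as control) for 90 min at 37 degrees C. DiscoveRx reagent added for 30 - 60 minutes at room temperature; luminescence read.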
S2 tox: viability counter-screen for ATXN expression inhibitors; AID 651635; 400,000 compounds, 0.49% hits; S2 cells (HEK-293 line with an ATXN2-luciferase reporter) viability, CellTiter-Fluor protease fluorescence, 24 h; Potency, µM (series often up to 56.7 µM), actives largely listed as cytotoxic; also: potency is read from the fitted curve at half-maximal effect; nearly all actives have a fitted effect of over 40% in size
Integrin act MD: activators of alpha7 integrin expression for muscular dystrophy; alpha7betagal myoblasts, beta-gal FDG fluorescence, 48 h; Potency, µM (highest dose often 38.3 µM), inactives show top-dose activation, actives largely listed as activators; 350,000 compounds, 0.064% hits;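 also: potency is read from the fitted curve at half-maximal effect; 100% = response of the positive control SU9516; nearly all actives have a fitted effect of over 60% in size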
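Alpha7betagal+/- myoblasts (passage 13) were plated 16-24 hr, then exposed to compounds (1:260 dilution of DMSO stock) for 48 hours at 37C. After MPER lysis, β-galactosidase reporter activity was read as FDG fluorescence (ex 480/em 540) after 30 minutes.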
Starred values were filed as active, the others as inactive; i = inactive; ? = inconclusive; . = no result shown; ! = a repeat was not active. Unless noted, calls follow the shape of the dose curve; as a rule, active = well fitted curve in the direction sought with a large enough effect; inconclusive = small, poorly fitted or top-dose-only effect, or another doubt; inactive = no such curve, though single readings can be large; an effect the other way counts as inactive or inconclusive.

SMILES	DRD3 antagonist	IL-1B inflam inh	ATXN2 expr inh	D3 ag	S2 tox	Integrin act MD
Cc1ccc(OP2(=O)Nc3cc(C)c(C)cc3S2)cc1 (centres undefined)	-8	-69*	35%	-16	i	-45%
CN(C)c1ccc(CN2CCc3nc(N4CCN(c5ccccn5)CC4)ncc3C2)cc1	.	.	28µM*	-21	?	.
CC(NCc1cccc(Cl)c1Cl)C(O)c1ccccc1 (centres undefined)	-29	-26	?	-35	i	?
COC(=O)C1=C(C(=O)OC)C2OC1c1cc3ccccc3cc12	-58*	0	?	-16	?	-56%
COc1ccc2c(c1)C1(C)CCN(C)CC(C1)C2O (centres undefined)	-21	0	.	-9	i	-5%
COc1ccc(CNCCc2c(C)[nH]c3ccc(OC(F)(F)F)cc23)c(OC)c1	-11	-95*	?	-11	?	-65%
COC(=O)C1=C(c2ccc3ccccc3c2)C[C@@H]2CC[C@H]1N2C	0	-20	-2%	-50	i	-4%
Cc1ccc(-c2cc(-c3ccc(C)cc3)[n+](-c3ccccc3)c(-c3ccc(C)cc3)c2)cc1	-25	-99*	?	-24	.	-41%
Oc1ccc2c3c1OC1c4[nH]c5ccccc5c4C[C@@]4(O)C(C2)N(CC2CC2)CC[C@]314 (some centres undefined)	2	-64*	5%	1	i	.
Cc1cc(O)c(CN2CCN(c3ccccc3)CC2)cc1C	-65*	-1	-18%	-24	i	-10%
COc1ccccc1N1CCN(Cc2ccc(F)cc2)CC1	-82*	4	-12%	-4	i	18%
CC(=O)OC1CC2(O)C3CCC4CC(O)CCC4(C)C3CCC2(C)C1C1=CC(=O)OC1 (centres undefined)	36	-80*	0.32µM*	13	?	-22%
Cc1ccc(-c2cc(-c3ccccc3)cc(-c3ccccc3)[n+]2-c2ccccc2)cc1	-13	-100*	3.5µM*	11	13µM*	-41%
CCC(=O)Oc1ccc(C(=O)Nc2cccc(C(=O)c3ccccc3)c2)cc1	23	-3	23%	7	?	-29%
c1ccc2c(CCNCc3ccc4c(c3)OCO4)c[nH]c2c1	-68*	-23	-20%	-2	i	-28%
O=C(c1ccc(Cl)cc1)C1CCCN(Cc2ccc3c(c2)OCCO3)C1 (centres undefined)	-28	-6	?	-26	i	-17%
CC(Cc1ccccc1)NC(=O)NC(C)Cc1ccccc1 (centres undefined)	-26	-7	59%	6	i	14%
COc1ccc(S(=O)(=O)N(C)C[C@H]2Oc3c(NC(=O)NC4CCCCC4)cccc3C(=O)N([C@H](C)CO)C[C@@H]2C)cc1	?	-55*	?	-21	?	-35%
Oc1ccc(Cl)cc1CN1CCN(Cc2ccccc2)CC1	-66*	3	0%	-3	i	-11%
COc1cc2c(cc1O)[C@@H]1Cc3ccc(OC)c(O)c3CN1CC2	-100*	19	-22%	-89	i	.
CCOC(=O)[C@]12Cc3cc4ccccc4cc3[C@H]1N(Cc1ccccc1)C(=O)c1cc(OC)ccc12	-20	-109*	20µM*	-1	32µM*	.
COc1ccccc1OCC#CCN1CCCCCC1	?	-14	-21%	-20	i	-13%
O=C(CCC1N=C2c3ccccc3N=C(SCc3cccc(Cl)c3)N2C1=O)N1CCN(c2ccccc2)CC1 (centres undefined)	.	.	-13%	7	?	.
Cc1cc(C=C2C(=O)NC(=S)NC2=O)c(C)n1-c1ccc2c(c1)OCO2	-18	-101*	?	-2	.	-58%
O=c1[nH]c(=O)n(CCc2ccc(F)cc2)c(O)c1C=NCc1ccc2c(c1)OCO2	-8	-8	?	-4	?	15%
SMILES	DRD3 antagonist	IL-1B inflam inh	ATXN2 expr inh	D3 ag	S2 tox	Integrin act MD
CCOP(=S)(OCC)Oc1nc(Cl)c(Cl)cc1Cl	18	0	-4%	-6	i	.
CN(C)C(=O)Oc1ccc2c(c1)O/C(=C\c1ccc(Cl)cc1)C2=O	-17	-2	.	1	i	0%
CCOc1ccc(CN2C(=O)c3ccccc3Sc3ccc(C(=O)N4CCC5(CC4)OCCO5)cc32)cc1	.	.	-6%	0	i	.
NP(=O)(OCCCc1ccccc1)c1ccccc1 (centres undefined)	-15	12	9%	36*	i	-7%
CCc1nn(CC(=O)N2CCC3(CC2)OCCO3)c(=O)c2cc3ccccc3n12	5	-8	8%	-4	i	4%
CC1C(c2ccccc2)OCCN1C (centres undefined)	7	3	10%	4	?	15%
COc1ccc(C[C@@H]2c3cc(O)c(OC)cc3CCN2C)cc1O	-117*	7	4%	-31	i	42%
CCC[C@H](N[C@@H](CCC)[C@H](O)c1ccccc1)[C@H](O)c1ccccc1	-14	-58*	-24%	-9	i	10%
COc1ccc(NC(=O)N(C)C[C@H]2Oc3c(NC(=O)Nc4ccccc4)cccc3C(=O)N([C@H](C)CO)C[C@@H]2C)cc1	6	-10	5%	12	?	-5%
N=C1c2ccccc2CN1c1ccc(F)c([N+](=O)[O-])c1	-4	-99*	4%	-5	?	-23%
O=[N+]([O-])c1cc(Cl)c(O)c(-[n+]2c(-c3ccccc3)cc(-c3ccccc3)cc2-c2ccccc2)c1	-25	-5	-26%	-1	?	12%
N[C@@H]1CC[C@@]2(O)[C@H]3Cc4ccc(O)c5c4[C@@]2(CCN3CC2CC2)C1O5 (some centres undefined)	0	2	-15%	7	?	.
Cc1cc(-c2ccccc2)cc(C)[n+]1Cc1ccccc1	-16	-2	-21%	-15	i	-20%

High-throughput results deposited in PubChem by National Center for Advancing Translational Sciences (NCATS).
